# Results as given in PubChem BioAssay AID1832 (Broad Institute, 2009).
# The whole screen tested about 300,000 compounds, of which about 1,100 (0.37%) were called active. This excerpt belongs to a sample that is enriched for actives. A number with no mark means an inactive call.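 The calls were made as follows: active = inhibition past about -25% in most replicates, and total fluorescence under double the plate's negative control median (limit read from the data); inconclusive = replicates evenly split on the limit, or fluorescence at least double controls; inactive = too little inhibition in most replicates.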
# Biological target: Zinc finger protein mex-5 (Caenorhabditis elegans) (UniProt Q9XUB2)
# Sequence (Q9XUB2 whole entry, looked up): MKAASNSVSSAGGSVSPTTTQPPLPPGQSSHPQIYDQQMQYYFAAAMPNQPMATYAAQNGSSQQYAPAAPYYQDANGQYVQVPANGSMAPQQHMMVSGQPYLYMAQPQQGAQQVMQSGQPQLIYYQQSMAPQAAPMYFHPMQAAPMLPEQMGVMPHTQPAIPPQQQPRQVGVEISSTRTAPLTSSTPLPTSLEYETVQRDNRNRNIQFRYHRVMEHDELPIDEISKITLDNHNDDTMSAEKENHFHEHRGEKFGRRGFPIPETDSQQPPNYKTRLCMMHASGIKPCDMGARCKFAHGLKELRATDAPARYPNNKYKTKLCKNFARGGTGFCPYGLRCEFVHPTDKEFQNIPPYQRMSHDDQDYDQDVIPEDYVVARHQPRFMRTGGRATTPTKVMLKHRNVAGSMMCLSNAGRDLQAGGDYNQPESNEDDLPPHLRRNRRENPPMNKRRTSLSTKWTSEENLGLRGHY
# Assay: MEX-5 zinc finger RNA-binding disruptors – biochemical, C. elegans, fluorescence polarization, MLPCN library, primary screen (AID 1832);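 also: 0% = DMSO and -100% = 5 µM competing unlabeled TCR2 RNA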
# Settings: MEX-5/FITC-TCR2 RNA binding, at 10 µM, stronger effect = lower value
row,SMILES,activity score (negative = inhibition of binding)
1,CC1(C)CC(=O)C=C(Nc2ccccc2)C1,1.36%
2,Cc1ccccc1NC(=S)NC(=O)Cc1ccc(Cl)cc1,0.984%
3,O=C(Nc1ccc(OC(F)(F)F)cc1)c1ccc2c(c1)no[n+]2[O-],-2.46%
4,COc1ccc(-c2nc(CS(=O)CC(=O)NCc3ccccn3)c(C)o2)cc1 (stereo unspecified),-66% (active)
5,COc1ccc(CNC(=O)C(Cc2ccccc2)n2cccc2)cc1 (stereo unspecified),2.2%
6,COc1ccc(-c2n[nH]c3c2CN(C(=O)c2ccc(F)cc2)CC3)cc1,0.485%
7,CN1CCN(/N=C/c2ccc(-c3ccc([N+](=O)[O-])cc3)o2)CC1,2.18%
8,Cc1nc(CN(C)C(=O)CC2C(=O)NCCN2Cc2ccc(F)cc2)cs1 (stereo unspecified),-3.2%
9,Cc1c(C=O)c2ccccc2n1CC(=O)O,-1.11%
10,ON=C1/C(=N\O)CC2(C/C1=N/O)OCCO2,-31.5% (active)
11,O=C(NCC1CCCO1)C1CCN(C2CCN(C(=O)C3CCCCC3)CC2)CC1 (stereo unspecified),-0.223%
12,CN(C)c1ccc(NC(=S)N(CCc2ccccc2)C2CC(=O)N(c3c(Cl)cccc3Cl)C2=O)cc1 (stereo unspecified),0.224%
13,COc1ccccc1Oc1nc(-c2cccnc2)nc2ccccc12,3.68%
14,COc1ccc(C(=O)NNC(=O)c2cnccn2)cc1[N+](=O)[O-],-64.4% (active)
15,Cc1cc(=O)oc2cc(NC(=O)C3CC(=O)N(Cc4ccccc4)C3)ccc12 (stereo unspecified),-4.23%
16,O=c1ccc(-c2ccc(S(=O)(=O)Nc3ccccc3)o2)n[nH]1,1.3%
17,O=C(Nc1ccccc1Cc1ccccc1)c1ccc2c(c1)SC1=NS(=O)(=O)CCN12,1.1%
18,CCN1C(=NCC(C)C)N[C@@H](CCc2ccccc2)[C@H](C(=O)NCC(C)C)[C@H]1C,0.663%
19,COc1ccc(NC(=O)c2cn(-c3ccccc3)nc2SC)cc1,2.01%
20,CCn1c(/C=C/c2ccc([N+](=O)[O-])o2)nc2ccccc2c1=O,-34.2% (active)
21,CC(C)NC(=S)Nc1cccc2cnccc12,0.93%
22,COc1ccccc1NC(=O)CCSc1nnc(-c2ccc(O)cc2)o1,-2.37%
23,CCCn1c(O)c(CN2CCCC(C)C2)c(C)c(C#N)c1=O (stereo unspecified),-33.7% (active)
24,CCOC(=O)c1sc2nc(CSc3ccccc3)[nH]c(=O)c2c1C,3.85%
25,COC(=O)N/N=C/c1ccc(-c2ccc(Cl)c(Cl)c2)o1,2.42%
26,COc1ccc(CNC(=O)c2cc3c(=O)n4ccccc4nc3n(CC3CCCO3)c2=N)cc1 (stereo unspecified),-4.96%
